The full data set covers some 21,000 targets. This sample favours those with the largest changes.
Target: HPRT1_P00492_66_EMGGHHIVALCVLK (UniProt P00492)
Experiment: probe-labelled cysteine peptide fold change vs DMSO (competition) (log2 fold change); higher = less target engagement (more negative = stronger competition)
Conditions: THP-1, incubation time: 4 h
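Also: competitive chemoproteomic profiling in live THP-1 cells with an iodoacetamide desthiobiotin (IA-DTB) probe, comparing probe-labelled peptide intensities in compound-treated cells against DMSO-treated controls.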

Sequence of UniProt P00492 (P00492 whole entry, looked up): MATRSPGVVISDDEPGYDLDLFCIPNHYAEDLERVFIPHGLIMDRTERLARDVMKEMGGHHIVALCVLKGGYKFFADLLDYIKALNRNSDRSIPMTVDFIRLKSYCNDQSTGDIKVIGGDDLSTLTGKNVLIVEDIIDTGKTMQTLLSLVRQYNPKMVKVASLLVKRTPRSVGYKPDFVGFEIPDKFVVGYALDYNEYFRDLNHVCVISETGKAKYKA

CC1Cc2ccccc2N1C(=O)C1CCCN(C(=O)CCl)C1 (mixture of isomers) [TRIM25 ligand 11 (diastereomer mixture)]
probe-labelled cysteine peptide fold change (10 µM): -0.135
probe-labelled cysteine peptide fold change (50 µM): 0.123
